Where “and” joins values, the source holds several entries; their conditions need not be identical. Equal values may be shown once. Where a name gives a salt, the structure may show the parent alone.
Key:
Experiment in all cases: cell viability relative to vehicle control; higher = less cytotoxic
Settings in all cases: 10 µM
K562 = test system: K562
How it was run: (§1)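 Screening covered the Selleck bioactive, kinase and epigenetic probe libraries, less identity-inconsistent compounds, on CRISPR-edited mutant clones and isogenic wild-type clones of four leukaemia lines. Cells, at 2000 per well in 50 µL medium, received a single 10 µM acoustically dispensed dose. After 48 h the supernatant was removed and CellTiter-Glo luminescence was read. Viability was analysed in Genedata Screener as percent of the on-plate vehicle control.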

MARIMO = test system: MARIMO
How it was run: as §1

MOLM14 = test system: MOLM14
How it was run: as §1

OCI-AML2 = test system: OCI-AML2
How it was run: as §1

SMILES	cell viability (K562; SRSF2 genotype: SRSF2 P95H/wt)	cell viability (K562; SRSF2 genotype: SRSF2 wt/wt) [%]	cell viability (MARIMO; SRSF2 genotype: SRSF2 P95H/wt) [%]	cell viability (MARIMO; SRSF2 genotype: SRSF2 wt/wt) [%]	cell viability (MOLM14; SRSF2 genotype: SRSF2 P95H/wt) [%]	cell viability (MOLM14; SRSF2 genotype: SRSF2 wt/wt) [%]	cell viability (OCI-AML2; SRSF2 genotype: P95H/wt) [%]	cell viability (OCI-AML2; SRSF2 genotype: wt/wt) [%]
CNCC[C@H](Oc1cccc2ccccc12)c1cccs1 [Duloxetine HCl (Cymbalta)]	45.7% and 60.1%	54.7	55	61.4	55.9	70.9	46.2	53.5
COc1cc2c(cc1OC)-c1cc3ccc(OC)c(OC)c3c[n+]1CC2 [Palmatine]	80.5% and 88.6%	90.2	92.6	92	93.5	90.9	88.8	78.7
O=C(NCCCNc1nc(Nc2cccc(NC(=O)N3CCCC3)c2)ncc1I)c1cccs1	62.4% and 86.2%	74.4	56.6	56.7	11.1	6.15	12.4	20.6
OC(c1cc(-c2ccc(Cl)cc2)nc2ccccc12)C1CCCCN1 (centres undefined) [Vacquinol-1]	0.22% and 0.74%	0.11	0.1	0.17	0.03	0.14	0.05	0.39
Cc1nc(Nc2ncc(C(=O)Nc3c(C)cccc3Cl)s2)cc(N2CCN(CCO)CC2)n1 [Dasatinib]	21.5% and 39.8%	27.1	68.1	61.3	40.3	35.1	31.8	40.6
OC[C@H]1O[C@H](OCC2O[C@@H](O)[C@H](O)[C@@H](O)[C@@H]2O)[C@H](O)[C@@H](O)[C@H]1O (some centres undefined) [Melibiose]	108% and 104%	106	105	110	101	108	98.5	103
CC1(C)CCC2(C(=O)O)CCC3=C(C(CCl)CC4C3(C)CCC3C4(C)CC(O)C(O)C3(C)C(=O)O)C2C1 (centres undefined) [Senegenin]	107% and 97.9%	104	96.8	108	100	106	105	113
Nc1cccc(-c2cc3c(Oc4cccc(O)c4)ncnc3[nH]2)c1	28.4% and 39.8%	27.7	84.4	94.5	37.8	35.5	53.4	53.3
C=CC(=O)Nc1cccc(Oc2nc(Nc3ccc(N4CCN(C)CC4)cc3OC)ncc2Cl)c1	102% and 107%	103	85.8	98.7	57.6	84.8	92	83.9
COc1ccc(O)cc1 [Mequinol]	103% and 95.3%	106	91.1	100	95.6	96.9	90.4	103
O=C(NCCS(=O)(=O)c1ccc(C(F)(F)F)cn1)c1ccc(Cl)cc1	103% and 96.6%	102	91.2	102	102	99.2	91.7	102
Cc1ccc(NC(=O)Nc2cc(C(F)(F)F)ccc2F)cc1Nc1ccc2c(c1)NC(=O)/C2=C\c1ccc[nH]1	75.2% and 70.9%	62.1	84.4	92.2	86.5	94.4	74.4	70.1
CC1(C)C2CCC1(C)C(O)C2 (single isomer, unassigned; (-)) [(-)-Borneol]	103%	106	100	109	101	104	109	106
CC1=CCC[C@H](C)C(=O)C[C@@H](C(C)C)C(=O)C1 [Curdione]	93.2% and 88.9%	83.8	93.8	90.8	91.2	87.5	91	87.2
CNC(=O)c1nn(C)c2c1C(C)(C)Cc1cnc(Nc3ccc(N4CCN(C)CC4)cc3)nc1-2	34% and 36.5%	25.2	21.4	22.6	16	5.62	13.8	19.4
CC1=CC(=O)CC(C)(C)C1(O)/C=C/C(C)=C\C(=O)O (centres undefined) [Abscisic Acid (Dormin)]	102% and 99.2%	98.1	101	110	104	101	105	102
COc1cc(O)c(CC=C(C)C)c2c1C(=O)CC(c1ccc(O)cc1)O2 (centres undefined) [Isoxanthohumol]	83.1% and 81.6%	78.3	94.3	82.2	94.7	97.7	93.7	93
COc1ccc(Cl)cc1NC(=O)Nc1cc(C)nc2ccccc12	81.3% and 91.2%	87	98.8	99.1	87.6	90.1	82.7	74.1
Cc1c(Cn2c(C)nc3c(C(=O)O)cc(N4CCOCC4)cc32)cccc1C(F)(F)F	104% and 97.4%	108	105	105	83.2	89.7	92.7	95.2
CNc1cc(-c2cccc(Cl)c2Cl)nc(N)n1	15.8% and 28.9%	29.6	12.2	9.54	9.14	2.78	6	11.5
Cc1c(-c2ccc(C(N)=O)c3[nH]c4cc(C(C)(C)O)ccc4c23)cccc1-n1cnc2ccccc2c1=O	80.1% and 89.9%	92.2	73.5	66.2	48.4	54.8	43.6	46.2
CCN(CC)C(=O)/C(C#N)=C/c1cc(O)c(O)c([N+](=O)[O-])c1 [Entacapone]	101% and 105%	107	101	102	102	102	114	97.4

SMILES	cell viability (K562; SRSF2 genotype: SRSF2 P95H/wt)	cell viability (K562; SRSF2 genotype: SRSF2 wt/wt) [%]	cell viability (MARIMO; SRSF2 genotype: SRSF2 P95H/wt) [%]	cell viability (MARIMO; SRSF2 genotype: SRSF2 wt/wt) [%]	cell viability (MOLM14; SRSF2 genotype: SRSF2 P95H/wt) [%]	cell viability (MOLM14; SRSF2 genotype: SRSF2 wt/wt) [%]	cell viability (OCI-AML2; SRSF2 genotype: P95H/wt) [%]	cell viability (OCI-AML2; SRSF2 genotype: wt/wt) [%]
Cc1cc(F)c(C(=O)Nc2cccc(-c3nncn3C(C)C)n2)cc1-n1cnc(C2CC2)c1 [Selonsertib (GS-4997)]	78.6% and 86.2%	82	57.1	72.1	63.5	68.5	49.5	62
CC(C)CC(NC(=O)C(Cc1ccccc1)CC(O)C(Cc1ccccc1)NC(=O)OC(C)(C)C)C(=O)NC(Cc1ccccc1)C(N)=O (centres undefined)	106% and 109%	111	106	99.5	108	106	112	120
COc1cc2nccc(Oc3ccc(NC(=O)c4cn(C(C)C)c(=O)n(-c5ccc(F)cc5)c4=O)cc3F)c2cc1OC	30.1% and 27.1%	48.2	102	102	27.7	43.7	70.4	80.4
O=c1cc(-c2ccc(O)cc2)oc2cc(O)c(O)c(O)c12 [Scutellarein]	92% and 86.2%	95	102	91.3	107	103	102	97
Cc1cnc(NC(=O)Nc2cc(Br)c(C)cc2OC[C@@H]2CNCCO2)cn1	8.35% and 7.58%	8.76	20.6	8.01	10.8	6.96	12.8	12.1
CNC1CCCN(c2c(F)cc3c(=O)c(C(=O)O)cn(C4CC4)c3c2OC)C1 (centres undefined) [Balofloxacin]	104% and 108%	105	107	105	107	109	106	94.3
COc1cc(N)c(Cl)cc1C(=O)NC1CCN(CCCOc2ccc(F)cc2)CC1OC (centres undefined) [Cisapride hydrate]	93.4% and 92.3%	95.5	93.3	105	99.8	102	105	99.8
CCn1cc(-c2cccc(C(F)(F)F)c2)c2sc(C(=N)NC3CCS(=O)(=O)CC3)cc2c1=O	68.1% and 71.5%	69.9	55.8	45.3	27	32.3	22.6	42.1
CCNC(=O)Nc1ccc(-c2nc(N3CCOC[C@@H]3C)c3c(n2)C(C)(C)S(=O)(=O)C3)cc1	40% and 38.6%	34.4	56.9	51	33.5	26.9	29.6	32
OCCN1C[C@H](O)[C@@H](O)[C@H](O)[C@H]1CO [Miglitol (Glyset)]	98.3% and 109%	101	106	102	106	106	107	94.9
CCOc1ccccc1OCCN[C@H](C)Cc1ccc(OC)c(S(N)(=O)=O)c1 [Tamsulosin]	100% and 96%	90.7	85.2	103	97.5	98	87.4	105
CC[C@@H]([C@H](C)O)n1ncn(-c2ccc(N3CCN(c4ccc(OC[C@@H]5CO[C@@](Cn6cncn6)(c6ccc(F)cc6F)C5)cc4)CC3)cc2)c1=O [Posaconazole]	55.7% and 75.6%	87	55.6	59	62.2	85.5	18.1	23.9
CCCCCCCCCCCCCCCCO [1-Hexadecanol]	102% and 92.5%	98.6	100	109	101	103	94.5	116
CNC(=O)c1ccc(N2C(=S)N(c3cnc(C#N)c(C(F)(F)F)c3)C(=O)C23CCC3)cc1F	98.6% and 98.8%	103	104	110	98.4	109	96.2	88.1
Nc1[nH]cnc2ncnc1-2 [Adenine hydrochloride]	127% and 120%	105	98.5	111	105	108	114	118
CC(C)(C(=O)O)c1ccc(C(O)CCCN2CCC(C(O)(c3ccccc3)c3ccccc3)CC2)cc1 (centres undefined) [Fexofenadine HCl]	99.1% and 98.7%	101	95.9	103	100	101	94.1	110
O=C(O)CCc1ccc(O)cc1 [Phloretic acid]	99.4% and 99.9%	94.6	93.9	104	109	103	99.2	105
CC(=O)O[C@@H]1C[C@H](O)[C@@]23CO[C@@H](O)[C@]1(C)[C@@H]2C[C@@H](O)[C@]1(C)[C@@H]3C(=O)[C@H](OC(C)=O)[C@@]2(C)[C@H](c3ccoc3)C[C@H]3O[C@]321 [Toosendanin]	45.5% and 43%	42.4	38.2	34.2	37.1	11.1	23.8	23.9
COc1c(O)cc2c(c1O)[C@@H]1O[C@H](CO)[C@@H](O)[C@H](O)[C@H]1OC2=O [Bergenin (Cuscutin)]	100% and 84%	86.1	89.2	99	85.6	91.9	91	94.1
COC(=O)[C@H](CCSC)NC(=O)c1ccc(NC[C@@H](N)CS)cc1-c1ccccc1	104% and 105%	110	77.4	78.5	83.4	90.1	113	113
Cc1cc(O)c2c(c1)C(=O)c1cc(O)cc(O)c1C2=O [Emodin]	85.5% and 86.8%	90.4	90.9	100	109	107	89.1	83.7

— the supplement of paper PMC10981050
